# Test results taken from the supplement of paper PMC8371130.
# Structures can show the parent of a compound that is named as a salt.
# Tested on: HL-1
# Assay: relative cell viability (CellTiter-Glo) vs DMSO control (% of DMSO control); higher = more viable cells
# Method in brief: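 One day after HL-1 mouse atrial cardiomyocytes were plated (1000 cells per well, 384-well plates) with compounds at 40, 200, 1000 or 5000 nM in 0.01% DMSO, they were transferred to a hypoxic workstation at 1% O2. After 48 h there, the cells were reoxygenated for 24 h in a normal incubator, and comparison cells stayed in normoxia throughout the same time. Cell viability was quantified with CellTiter-Glo luminescence and normalised to vehicle-treated control cells.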
# [1] = oxygen condition: hypoxia 48 h (1% O2) + reoxygenation 24 h, 40 nM
# [2] = oxygen condition: hypoxia 48 h (1% O2) + reoxygenation 24 h, 200 nM
# [3] = oxygen condition: hypoxia 48 h (1% O2) + reoxygenation 24 h, 1000 nM
# [4] = oxygen condition: hypoxia 48 h (1% O2) + reoxygenation 24 h, 5000 nM
# [5] = oxygen condition: normoxia 72 h, 40 nM
# [6] = oxygen condition: normoxia 72 h, 200 nM
# [7] = oxygen condition: normoxia 72 h, 1000 nM
# [8] = oxygen condition: normoxia 72 h, 5000 nM
Structure (SMILES),relative cell viability [1],relative cell viability [2],relative cell viability [3],relative cell viability [4],relative cell viability [5],relative cell viability [6],relative cell viability [7],relative cell viability [8]
Nc1cccc2c1C(=O)N(C1CCC(=O)NC1=O)C2=O (stereo not drawn) [Pomalidomide],100,97.5,103,112,96.9,104,103,113
O=C(O)[C@H](CC(=O)N1C[C@H]2CCCC[C@H]2C1)Cc1ccccc1 [Mitiglinide calcium],108,101,99.7,108,101,102,104,110
CCN1CCCC1CNC(=O)c1cc(S(=O)(=O)CC)c(N)cc1OC (stereo not drawn) [Amisulpride],103,104,111,108,104,107,119,111
COCCOC(=O)C1=C(C)NC(C)=C(C(=O)OC(C)C)C1c1cccc([N+](=O)[O-])c1 (stereo not drawn) [Nimodipine],109,108,109,107,108,109,103,104
CN(C)CCCN1c2ccccc2Sc2ccc(Cl)cc21 [Chlorpromazine],104,103,106,107,97.1,100,106,117
CO[C@H]1C[C@@H]2CC[C@@H](C)[C@@](O)(O2)C(=O)C(=O)N2CCCC[C@H]2C(=O)O[C@H]([C@H](C)C[C@@H]2CC[C@@H](OC(=O)C(C)(CO)CO)[C@H](OC)C2)CC(=O)[C@H](C)/C=C(\C)[C@@H](O)[C@@H](OC)C(=O)[C@H](C)C[C@H](C)/C=C/C=C/C=C/1C [Temsirolimus],70.7,67.6,74.2,61.7,60.2,67.5,81.1,44
O=P(O)(O)C(O)(Cn1ccnc1)P(=O)(O)O [Zoledronic Acid],104,100,100,111,104,107,102,109
Cc1ccc(N(CC2=NCCN2)c2cccc(O)c2)cc1 [Phentolamine mesilate],96.2,94.7,107,106,102,104,108,115
CCCc1ncc(C[n+]2ccccc2C)c(N)n1 [Amprolium HCl],104,104,108,110,97.4,104,110,100
C=CCc1cc(OC)c(O)c(C(=O)NCCO)c1 [Alibendol],103,102,108,113,101,104,112,115
CCN(CC)C(=O)C1(c2ccccc2)CC1CN (stereo not drawn) [Milnacipran HCl],107,108,105,118,107,101,106,109
Cc1ccc(NC(=O)c2ccc(CN3CCN(C)CC3)cc2)cc1Nc1nccc(-c2cccnc2)n1 [Imatinib Mesylate],121,117,136,111,122,146,156,117
N[C@H](Cc1ccccc1)C(=O)O [D-Phenylalanine],103,99.4,109,111,92,101,108,116
NS(=O)(=O)c1cc(Cl)c(Cl)c(S(N)(=O)=O)c1 [Dichlorphenamide],109,106,103,115,105,102,103,109
CO[C@H]1C[C@@H]2CC[C@@H](C)[C@@](O)(O2)C(=O)C(=O)N2CCCC[C@H]2C(=O)O[C@H]([C@H](C)C[C@@H]2CC[C@@H](OCCO)[C@H](OC)C2)CC(=O)[C@H](C)/C=C(\C)[C@@H](O)[C@@H](OC)C(=O)[C@H](C)C[C@H](C)/C=C/C=C/C=C/1C [Everolimus],79.5,75,73.9,87.5,70.4,66.9,66.5,69.7
CN(C)CCC(c1ccc(Cl)cc1)c1ccccn1 (stereo not drawn) [Chlorpheniramine Maleate],87.2,101,98.4,117,101,114,105,121
C[C@]12CC[C@@H]3c4ccc(O)cc4CC[C@H]3[C@@H]1CC[C@@H]2O [Estradiol],105,98.2,100,94,101,103,100,100
C=CC[N+]1([C@H]2C[C@H]3[C@@H]4CC[C@H]5C[C@H](O)[C@@H](N6CCOCC6)C[C@]5(C)[C@H]4CC[C@]3(C)[C@H]2OC(C)=O)CCCC1 [Rocuronium bromide],104,105,116,110,104,104,104,107
Cc1cc(N)c2ccccc2[n+]1CCCCCCCCCC[n+]1c(C)cc(N)c2ccccc21 [Dequalinium chloride],101,104,101,112,93.3,107,97.3,101
CCC[C@@H]1C[C@@H](C(=O)N[C@@H]([C@H]2O[C@H](SC)[C@H](O)[C@@H](O)[C@H]2O)[C@H](C)Cl)N(C)C1 [Clindamycin hydrochloride],98.5,93.8,91.3,102,102,98,100,86.2
CCCCc1oc2ccccc2c1C(=O)c1cc(I)c(OCCN(CC)CC)c(I)c1 [Amiodarone HCl],99.8,95.4,103,110,102,110,106,116

Structure (SMILES),relative cell viability [1],relative cell viability [2],relative cell viability [3],relative cell viability [4],relative cell viability [5],relative cell viability [6],relative cell viability [7],relative cell viability [8]
CCOc1ccccc1OC(c1ccccc1)C1CNCCO1 (stereo not drawn) [Reboxetine mesylate],105,102,105,122,115,99.7,108,119
C=CC(=O)N1CCC[C@@H](n2nc(-c3ccc(Oc4ccccc4)cc3)c3c(N)ncnc32)C1,98.9,96.6,101,102,101,90.2,90.5,102
CC(S)C(=O)NCC(=O)O (stereo not drawn) [Tiopronin],95.4,102,104,105,99.2,98.9,101,103
CCCC(=O)O[C@]1(C(=O)COC(C)=O)CC[C@H]2[C@@H]3C[C@H](F)C4=CC(=O)C=C[C@]4(C)[C@@]3(F)[C@@H](O)C[C@@]21C [Difluprednate],83.3,93.3,92.2,102,90.8,89,94.4,102
COC(=O)C1=C(C)NC(C)=C(C(=O)OCCN(C)Cc2ccccc2)C1c1cccc([N+](=O)[O-])c1 (stereo not drawn) [Nicardipine HCl],107,111,112,114,107,106,105,122
CC1(C)S[C@@H]2[C@H](NC(=O)[C@H](N)c3ccc(O)cc3)C(=O)N2[C@H]1C(=O)O [Amoxicillin],104,103,111,114,104,100,106,108
CCCC1O[C@@H]2C[C@H]3[C@@H]4CCC5=CC(=O)C=C[C@]5(C)[C@H]4[C@@H](O)C[C@]3(C)[C@]2(C(=O)CO)O1 (stereo partly drawn) [Budesonide],95.2,102,91.2,96.5,90.9,83.5,95.6,96.4
O=C(Nc1ccccc1)OCC(CN1CCCCC1)OC(=O)Nc1ccccc1 (stereo not drawn) [Diperodon HCl],103,101,104,98.6,87.5,107,103,109
CC[C@H]1OC(=O)[C@H](C)[C@@H](O[C@H]2C[C@@](C)(OC)[C@@H](O)[C@H](C)O2)[C@H](C)[C@@H](O[C@@H]2O[C@H](C)C[C@H](N(C)C)[C@H]2O)[C@](C)(OC)C[C@@H](C)C(=O)[C@H](C)[C@@H](O)[C@]1(C)O [Clarithromycin],101,101,105,105,100,100,107,108
Nc1nc(F)nc2c1ncn2[C@@H]1O[C@H](CO)[C@@H](O)[C@@H]1O [Fludarabine],104,101,107,109,101,107,104,83.7
COc1cc2c(cc1OC)CC(=O)N(CCCN(C)C[C@H]1Cc3cc(OC)c(OC)cc31)CC2 [Ivabradine HCl],108,106,107,106,105,106,102,106
COc1cccc2c1C(=O)c1c(O)c3c(c(O)c1C2=O)C[C@@](O)(C(C)=O)C[C@@H]3O[C@H]1C[C@H](N)[C@H](O)[C@H](C)O1 [Daunorubicin HCl],56.7,30.5,17.2,2.34,62.6,29.6,10.3,2.68
Nc1ccn([C@@H]2O[C@H](CO)[C@@H](O)C2(F)F)c(=O)n1 [Gemcitabine],3.81,3.59,4.33,3.65,3.56,3.5,3.75,3.7
COc1ccc2cccc(CCNC(C)=O)c2c1 [Agomelatine],96.1,109,84.5,113,94.3,90.4,132,111
CC1(C)[C@@H](OC(=O)CCC(=O)O)CC[C@]2(C)[C@H]3C(=O)C=C4[C@@H]5C[C@@](C)(C(=O)O)CC[C@]5(C)CC[C@@]4(C)[C@]3(C)CC[C@@H]12 [Carbenoxolone Sodium],94.3,103,100,108,93.6,102,102,107
CC[C@]1(O)C[C@@H]2CN(CCc3c([nH]c4ccccc34)[C@@](C(=O)OC)(c3cc4c(cc3OC)N(C)[C@H]3[C@@](O)(C(=O)OC)[C@H](OC(C)=O)[C@]5(CC)C=CCN6CC[C@]43[C@@H]65)C2)C1 [Vinblastine],35.3,41.6,43.5,37.2,28,32.3,36,35.9
CS(=O)(=O)c1ccc(C(=O)Nc2ccc(Cl)c(-c3ccccn3)c2)c(Cl)c1 [Vismodegib],103,107,108,117,104,110,114,112
C[C@H]1c2cccc(O)c2C(=O)C2=C(O)[C@]3(O)C(=O)C(C(N)=O)=C(O)[C@@H](N(C)C)[C@@H]3[C@@H](O)[C@@H]21 [Doxycycline HCl],102,104,105,107,105,106,95.6,92.9
Cc1ccc(C(=O)C(C)CN2CCCCC2)cc1 (stereo not drawn) [Tolperisone HCl],107,107,109,108,107,114,81.5,111
COc1nc(C)nc(Cl)c1NC1=NCCN1 [Moxonidine],103,97.1,99.6,112,110,103,107,111
